Only some compounds are listed: those with a hit (about 7.2% of all), similar ones and a draw of the others.
RE007 growth inh = less growth of the S. pombe RE007 Vpr strain | S. pombe RE007 Vpr strain, BacTiter-Glo ATP luminescence, 24 h | Potency, µM (top dose mostly 92.2 µM), for the others: top-dose activity change, negative = less growth, usual class: inhibitors | actives 0.21% (n = 360,000) | AID 651644; active = well fitted falling curve with a large enough effect; inconclusive = small, poorly fitted or top-dose-only effect; inactive = no such curve, though single readings can be large or run the other way; also: nearly all actives have a fitted effect of over 50% in size
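Fission yeast RE007 carrying one integrated HIV-1 vpr copy, seeded at OD 0.01 in PMG+AL medium with 23 nL pinned compound. Grown 24 h at 30 degrees; viability read by BacTiter-Glo luminescence after 5 min.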
HCV inh = blocks hepatitis C virus | Potency, µM (highest dose often 41.8 µM), for inactives: at the top dose activity change, negative = inhibition, hits mostly inhibitors | Huh7.5.1 HCVcc-Cre infection, luciferase reporter, 44 h | actives 3.4% (n = 340,000)
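Cells (1,000/well) were plated 4 h before compound, then infected with HCVcc-Cre virus (~0.5 moi). After 44 h further culture, infection was read as luciferase luminescence following a 15 min substrate incubation at room temperature.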
LASV entry inh = Lassa virus entry inhibition; Lassa virus pseudotype entry inhibition, cell reporter; Potency, µM (highest dose often 37.9 µM), for inactives: at the highest dose activity change, negative = inhibition, most hits filed as inhibitors; actives 1.2% (n = 300,000); AID 540256; calls by dose curve; tested in HEK293 cells; also: nearly all actives have a fitted effect of over 50% in size
Sm TGR block = blocks Schistosoma mansoni thioredoxin glutathione reductase; AID 485364; Potency, µM (highest dose often 114 µM), inactives show top-dose activity change, negative = inhibition, actives largely listed as inhibitors; actives 3% (n = 360,000); purified TGR, DTNB reduction, TNB absorbance 405 nm; Q962Y6; also: nearly all actives have a fitted effect of over 60% in size
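Kinetic colorimetric format: TGR-catalysed, NADPH-driven DTNB reduction monitored via TNB absorbance. Enzyme dispensed at 20 nM; compound exposure 15 min at room temperature before reaction start.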
FMDV antiviral = blocks foot and mouth disease virus | FMDV antiviral cell-based qHTS | Potency, µM (top dose mostly 57.9 µM), for the others: at the top dose activity change, negative = inhibition, most hits filed as inhibitors | actives 1.2% (n = 410,000) | AID 1159524; calls by dose curve; tested in HEK293T cells; also: read-out not given here; nearly all actives have a fitted effect of over 45% in size
Marburg entry inh = Marburg virus entry inhibition; Marburg virus pseudotyped entry inhibition, cell reporter; Potency, µM (highest dose often 37.8 µM), without a hit: at the highest dose activity change, negative = inhibition, most hits filed as inhibitors; actives 1.8% (n = 300,000); calls by dose curve; tested in HEK293 cells
Active calls of the source: *; [ ] = dose if it differs, or a comment. Unless noted, calls follow the shape of the dose curve; as a rule, active = well fitted curve in the direction sought with a large enough effect; inconclusive = small, poorly fitted or top-dose-only effect, or another doubt; inactive = no such curve, though single readings can be large; an effect the other way counts as inactive or inconclusive. % is scaled to controls: 0 for no effect and ±100 for the full control effect; potency is read from the fitted curve at half-maximal effect.

For O=C(O)CSc1ncnc2sc3c(c12)CCC3 the results were RE007 growth inh -9%, HCV inh 25%, LASV entry inh 2%, Sm TGR block -31%, FMDV antiviral -9% and Marburg entry inh 17%.
COCc1cc(=O)[nH]c(SCCS(=O)(=O)c2ccc(Cl)cc2Cl)n1 was read as RE007 growth inh -5%, HCV inh 7%, Sm TGR block 0.32µM* and FMDV antiviral -16%.
Screening CCc1nn(CC(=O)NCCc2ccc(OC)cc2OC)c(=O)c2cc3sccc3n12 returned Sm TGR block -6%, FMDV antiviral 34% and Marburg entry inh -15%[46.1 µM].
For C=CCNCCOCCOc1ccc(Cl)cc1C(C)(C)C the results were RE007 growth inh -4%, HCV inh inconclusive, LASV entry inh -16%, Sm TGR block 2%, FMDV antiviral -16% and Marburg entry inh inconclusive.
Screening CC(C)OCC(O)CN1CCC(Cc2ccccc2)CC1 (configuration not stated) returned RE007 growth inh -14%, HCV inh 14%, Sm TGR block 1% and FMDV antiviral -7%.
CCN(CC)CCN1C(=O)C(=O)/C(=C(/O)c2c(C)[nH]c(C(=O)OC)c2C)[C@@H]1c1cccc(OC)c1 was read as Marburg entry inh 24%.
CCCNC(=O)OC[C@H]1O[C@H](CCON=C(C)CCN2CCCCc3nc(C)c(C)cc32)C=C[C@H]1Oc1ccc(OC)cc1 was read as Marburg entry inh -26%[14.2 µM].
`CCN1C(=O)N(S(=O)(=O)C(F)(F)F)C(c2ccccc2)C(C(=O)OC)=C1C` (configuration not stated) gave LASV entry inh inconclusive and Marburg entry inh -6%[14.2 µM].
CC1=CC(=O)c2c(O)cccc2C1=O was read as FMDV antiviral 8.9µM*.
Screening CCn1cnc2sc(C(=O)N(Cc3ccc(N(C)C)cc3)Cc3ccco3)c(C)c2c1=O returned RE007 growth inh 27%, HCV inh -6%, LASV entry inh inconclusive, Sm TGR block -19%, FMDV antiviral -17% and Marburg entry inh 5µM*.
Screening CCOC(=O)c1cc(-c2ccc(F)cc2)n(CC(=O)NC2CCCCC2)c1C returned LASV entry inh inconclusive, Sm TGR block 8% and FMDV antiviral 5%.
Screening CCn1c(SCC(=O)N2CCc3ccccc32)nnc1-c1ccco1 returned RE007 growth inh -11%, HCV inh 1%, LASV entry inh 13%, Sm TGR block -28%, FMDV antiviral -11% and Marburg entry inh 8%.
`O=C(CCS(=O)(=O)c1ccccc1)Nc1cccc(-c2nc3ccccc3s2)c1` gave RE007 growth inh 2%, HCV inh inconclusive, LASV entry inh inconclusive, Sm TGR block 0%, FMDV antiviral -41% and Marburg entry inh inconclusive.
For CC1=C(C)/C(=N\OS(=O)(=O)c2ccc(C)cc2)C=CC1=O the results were RE007 growth inh 16µM*, HCV inh inconclusive, LASV entry inh 6.3µM*, Sm TGR block 7.9µM*, FMDV antiviral 20µM* and Marburg entry inh 1.4µM*.
CCOC(=O)c1c(-c2ccccc2)nc2ccccn12 was read as RE007 growth inh 18µM*, HCV inh -7%, LASV entry inh inconclusive, Sm TGR block -28%, FMDV antiviral -29% and Marburg entry inh 3%.
Screening O=C(c1nc2ccc(Cl)cn2c1CN1CCC[C@H]1CO)N1CCCCCCC1 returned RE007 growth inh -5%, HCV inh -10%, Sm TGR block 45µM* and FMDV antiviral -4%.
`c1ccc2oc(-c3csc(NCC4CCCO4)n3)cc2c1` (configuration not stated) gave RE007 growth inh inconclusive, HCV inh 25µM*, LASV entry inh inconclusive, Sm TGR block -2%, FMDV antiviral -23% and Marburg entry inh inconclusive.
COc1cccc(C2C(C(C)=O)=C(C)Nc3ncnn32)c1 (configuration not stated) was read as RE007 growth inh -8%, HCV inh 27%, LASV entry inh 20%, Sm TGR block 4%, FMDV antiviral -3% and Marburg entry inh 4%.
Screening O=C(c1ccc(-c2ccccc2Cl)o1)N1CCN(S(=O)(=O)c2cccs2)CC1 returned RE007 growth inh -14%, HCV inh 14µM*, LASV entry inh -3%, Sm TGR block inconclusive, FMDV antiviral -7% and Marburg entry inh inconclusive.
For COC(=O)c1cc(O)cc(OC)c1C(=O)c1c(O)cc(C)cc1O the results were RE007 growth inh 12%, HCV inh 3%, Sm TGR block -30% and FMDV antiviral -10%.
Fc1ccc(Nc2cncc(-c3ccsc3)c2)cc1Cl was read as RE007 growth inh inconclusive and FMDV antiviral 7%.
`COc1ccccc1/C=C/C=N/Nc1cccc(C(=O)O)c1` gave RE007 growth inh 2%, HCV inh -22%, LASV entry inh 5µM*, Sm TGR block -17%, FMDV antiviral -32% and Marburg entry inh inconclusive.
CCC(C)(C)C1CCC(=NNc2nc3ccccc3[nH]2)CC1 (configuration not stated) was read as RE007 growth inh -3%, HCV inh inconclusive, LASV entry inh 8.2µM*, Sm TGR block -14%, FMDV antiviral -17% and Marburg entry inh inconclusive.
`COc1ccc(CNc2nc3ccccc3n2Cc2ccc(Cl)cc2)cc1OC` gave RE007 growth inh -3%, HCV inh inconclusive, LASV entry inh inconclusive, Sm TGR block 0%, FMDV antiviral -11% and Marburg entry inh 11µM*.
Screening Cc1ccc(CNS(=O)(=O)c2c(C(=O)N3CCCCC3)c(C)n(C)c2C)o1 returned RE007 growth inh 4%, HCV inh inconclusive, LASV entry inh 34%[46.1 µM], Sm TGR block 35µM*, FMDV antiviral 32% and Marburg entry inh 9%[46.1 µM].
CCN(CC(=O)Nc1ccc(S(=O)(=O)N2CCCC2)cc1)CC(=O)Nc1ccccc1C(F)(F)F was read as RE007 growth inh 1%, HCV inh 11µM* and FMDV antiviral -23%.

Assay outcomes as filed in PubChem.
